# Source: PubChem
# The list is not random: actives were taken first. Their share in the collection is about 2.2%.
# TRAIL sens C8: caspase-8 TRAIL sensitization. 360,000 tested, 1% active. inhibition (viability loss, TRAIL sensitization), % at 10 µM. NB7+C8 cells + TRAIL, ATPlite viability luminescence;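 active means compounds causing at least 50% loss of cell viability in the single-dose screen, relative to plate controls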
# CF NFkB block: blocks PAF-induced NF-kB reporter in cystic fibrosis cells | AID 588850 | inhibition, % at 5 µM | 360,000 tested, 0.86% active | KKLEB NF-kB-GFP reporter, GFP fluorescence overnight;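 active means at least 50% inhibition at 5 µM, scaled per plate between neutral and stimulator controls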;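 further: PAF is a Pseudomonas aeruginosa culture filtrate used as stimulus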
# PPC-1+TRAIL kill: compounds killing PPC-1 cancer cells with TRAIL present (potentiator screen, no TRAIL-free arm); PPC-1 cells + TRAIL, ATPLite viability luminescence; cell killing (% activity), % at 4 µM or 5 µM; 220,000 tested, 0.41% active; AID 1443;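 active means cell killing above 50% in the first pass at 4 µM, then a duplicate retest at 5 µM averaging 50% or more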
# HIF-2a block: inhibitors of HIF-2a; 360,000 tested, 0.72% active; inhibition, % at 18.8 µM; AID 624352; 786-0 RCC cells HIF-2a reporter, luciferase luminescence, overnight;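 active means inhibition of the luminescence signal of 40% or more relative to plate controls, in a single-dose primary screen at 18.75 µM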
# hiPSC survival: enhancers of human iPSC single-cell survival | hiPSC single-cell survival, ATPlite luminescence; 100% = ROCK inhibitor wells, 0% = DMSO | survival enhancement, % at 20 µM | 360,000 tested, 0.044% active | AID 602274; in the data active means survival enhancement above about 18%;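 further: cells exposed to compounds for 16 hours before the ATP read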
# KKLEB cytotox: counter-screen for CF NF-kB inhibitors: cytotoxicity. KKLEB CF airway cells viability, ATPlite luminescence, overnight; active compounds read low; cells stimulated with P. aeruginosa culture filtrate. activity change (cytotoxicity), % at 5 µM. 360,000 tested, 0.36% active. AID 602141;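 active means corrected activity change at or below -50% at 5 µM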
# PPC-1 tox: kills PPC-1 cells; shares compounds with PPC-1+TRAIL kill; PPC-1 viability, ATPlite luminescence, overnight; cytotoxicity, % at 5 µM; 1,200 tested, 50% active; AID 1447;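 active means reconfirmed compounds whose average cytotoxicity reaches 50% or more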
# Numbers stand for hits; 0 = inactive; - = no result given.
SMILES,TRAIL sens C8,CF NFkB block,PPC-1+TRAIL kill,HIF-2a block,hiPSC survival,KKLEB cytotox,PPC-1 tox
O=C(CN(c1ccccc1)S(=O)(=O)c1ccccc1[N+](=O)[O-])Nc1cccnc1,0,0,-,0,0,0,-
N#Cc1c(N)nc2c3c(sc(=N)c2c1N)NC(=O)CC3c1ccccc1 (configuration not stated),0,0,0,0,0,0,-
O=C(N/N=C/c1ccc(Cl)c([N+](=O)[O-])c1)c1cc(-c2ccc3c4c(cccc24)CC3)n[nH]1,0,0,0,0,0,0,0
COc1cc(C(=O)NCCc2ccc(S(=O)(=O)N3CCCC3)cc2)cc(OC)c1OC,0,0,0,0,0,0,0
CC(=O)N[C@@H]1[C@@H](O)[C@@H]2OC(c3ccccc3)OC[C@H]2O[C@@H]1N=[N+]=[N-] (some centres not stated),0,0,-,0,0,0,-
O=C1CCC(C(=O)N2CCN(c3cnccn3)CC2)CN1CCc1ccccc1 (configuration not stated),0,0,-,0,0,0,-
N#Cc1cc2c(nc1SCc1nc3ccccc3[nH]1)CCC2,-,-,0,-,-,-,0
c1ccc2nc(-c3ccc(N4CCOCC4)cc3)ccc2c1,73,0,73,0,0,0,77
Cc1ccc(C(=O)NCCc2ccncc2)cc1,0,0,0,0,0,0,-
COc1cc(S(=O)(=O)Nc2ccccc2)ccc1N=Cc1c(C)[nH]n(-c2ccc(C)cc2)c1=O,-,-,0,-,-,-,-
C=CCN=c1scc(-c2ccc(F)cc2)n1/N=C/c1ccccn1,0,0,0,0,0,0,-
O=C(NCCN1CCC(n2c(=O)[nH]c3ccccc32)CC1)c1cc(F)cc(F)c1,0,-,-,0,0,-,-
O=C(COC(=O)c1cc(S(=O)(=O)N2CCOCC2)ccc1F)c1ccccc1,0,0,-,0,0,0,-
Clc1ccc(/C=C/c2nc3ccccc3[nH]2)cc1,88,0,87,0,0,-74,86
CC1CN(C(=O)c2ccc3c(c2)OCO3)CC(C)O1 (configuration not stated),0,0,0,0,0,0,0
CC(C)(C)OC(=O)NC1CC2CCCC(C1)N2Cc1ccccc1 (configuration not stated),0,0,-,0,0,0,-
Cc1cccc(Oc2coc3cc(O)ccc3c2=O)c1,0,0,-,0,0,0,-
CCN(CC)c1ccc(N=Cc2ccc(N(CC)CC)cc2O)cc1,0,0,0,0,0,0,0
Oc1c(N=Nc2ccccn2)ccc2ccccc12,74,0,82,0,0,0,80
COc1cccc(CNc2cccc3cccnc23)c1O,0,0,0,0,0,0,0
COc1ccc(NC(=O)CN2CCN(CC(=O)Nc3cc(OC)cc(OC)c3)CC2)cc1,0,0,0,0,0,0,0
C=CCN(CC=C)S(=O)(=O)c1ccc(NC(=O)COc2ccccc2OC)cc1,0,0,0,0,0,0,0
COc1ccccc1C(=O)NC(=O)COC(=O)CCOc1cc(C)ccc1C,0,0,-,0,0,0,-
Cc1ccc(S(=O)(=O)N2C(=O)CCC2C(=O)O/N=C(\N)c2ccc([N+](=O)[O-])cc2)cc1 (configuration not stated),0,0,-,0,0,0,-
O=C(O)/C=C/c1cn(Cc2ccccc2)nc1-c1ccccc1,0,0,0,0,0,0,-
SMILES,TRAIL sens C8,CF NFkB block,PPC-1+TRAIL kill,HIF-2a block,hiPSC survival,KKLEB cytotox,PPC-1 tox
C=C1CCC2C(C)(C)[C@H](O)CC[C@@]2(C)[C@@H]1COc1cc(=O)oc2ccccc12 (some centres not stated),0,0,0,0,0,0,-
CC(=O)OC/C=C(\C)CCC=C(C)C,0,0,-,0,0,0,-
COc1cccc2nc3cc(C)c(C)cc3nc12,68,0,70,0,0,0,68
O=C(O)c1cc(Cl)ccc1NC(=O)C1CCCO1 (configuration not stated),0,0,0,0,0,0,0
CC1CCCN(c2ncnc3c2cnn3-c2ccc(Cl)cc2)C1 (configuration not stated),87,0,79,82,0,-64,79
CCN(CC(=O)Nc1ccccc1C(F)(F)F)C(=O)CSCc1ccc(C)cc1,0,0,-,0,0,0,-
COc1ccc(-c2nnc(SCC(=O)c3cc(C)n(Cc4cccs4)c3C)o2)cc1,0,0,0,0,0,0,-
COc1ccc(CNS(=O)(=O)c2cc(-c3cc(C)no3)ccc2C)cc1OC,0,0,-,0,0,0,-
